Counter-ions that a name gives are not always drawn. The full ranking holds about 1,900 compounds; the median of “relative cell viability (CellTiter-Glo), compound plus cabozantinib, relative to the cabozantinib arm (arm median 1.05; reference not stated)” is about 1.1, and the lowest 2% start at about 0.15. The entries come from a sample that favours the lowest values as a whole.
Tested on: Hep3B
Assay: relative cell viability (CellTiter-Glo), compound plus cabozantinib, relative to the cabozantinib arm (arm median 1.05; reference not stated) (fraction); higher = more viable cells (less growth inhibition)
Details: cabozantinib 2 µM; 4 days

Row | SMILES | relative cell viability
1 | CCOC(=O)C1=C(C)NC(C)=C(C(=O)OC)C1c1cccc(Cl)c1Cl (stereo not given) [Felodipine] | 1.11
2 | CN1CCN2c3ncccc3Cc3ccccc3C2C1 (stereo not given) [Mirtazapine] | 1.01
3 | O=C(O[C@H]1CN2CCC1CC2)N1CCc2ccccc2[C@@H]1c1ccccc1 [Solifenacin succinate] | 1.11
4 | O=C1NC(=O)[C@@H](c2cn3c4c(cccc24)CCC3)[C@@H]1c1c[nH]c2ccccc12 [Tivantinib (ARQ 197)] | 0.835
5 | CC(C)n1c(/C=C/C(O)CC(O)CC(=O)O)c(-c2ccc(F)cc2)c2ccccc21 (stereo not given) [Fluvastatin Sodium] | 1.14
6 | CC[C@H]1[C@@H](O)[C@@H]2[C@H](CC[C@]3(C)[C@@H]([C@H](C)CCC(=O)O)CC[C@@H]23)[C@@]2(C)CC[C@@H](O)C[C@@H]12 [Obeticholic Acid] | 1.12
7 | COc1ccc(-c2ccc3c(N4CCOCC4)nc(N4C[C@@H](C)O[C@@H](C)C4)nc3n2)cc1CO | 0.773
8 | COc1ccc(C[C@H](N)C(=O)N[C@H]2[C@@H](O)[C@H](n3cnc4c(N(C)C)ncnc43)O[C@@H]2CO)cc1 [Puromycin 2HCl] | 0.0197
9 | CNc1ncnc2c1ncn2[C@@H]1O[C@H](CO)[C@@H](O)[C@H]1O [N6-methyladenosine (m6A)] | 1.21
10 | COc1nc(N)nc2c1ncn2[C@@H]1O[C@H](CO)[C@@H](O)[C@@H]1O [Nelarabine] | 1.17
11 | S=C(NCc1ccc2c(c1)OCO2)N1CCN(c2ncnc3c2oc2ccccc23)CC1 [Amuvatinib (MP-470)] | 1.03
12 | C=CC(=O)Nc1cccc(Sc2nc(Nc3ccc(N4CCN(C)CC4)cc3)ncc2Cl)c1 | 0.747
13 | Cc1cnc(Nc2ccc(N3CCN(C)CC3)cc2)nc1Nc1cccc(S(=O)(=O)NC(C)(C)C)c1 | 0.281
14 | C=CCn1c(=O)c2cnc(Nc3ccc(N4CCN(C)CC4)cc3)nc2n1-c1cccc(C(C)(C)O)n1 | 0.144
15 | C=CC(=O)Nc1ccc2ncnc(Nc3ccc(OCc4cccc(F)c4)c(Cl)c3)c2c1 | 0.775
16 | CCCc1ccc(OCC(=O)N(Cc2nc(-c3cccnc3)no2)C(C)C)cc1 | 1.16
17 | C#C[C@]1(O)CC[C@H]2[C@@H]3CCC4=CC(=O)CC[C@@H]4[C@H]3CC[C@@]21C [Norethindrone] | 1.06
18 | CC1(C)S[C@@H]2[C@H](NC(=O)[C@H](N)c3ccccc3)C(=O)N2[C@H]1C(=O)O [Ampicillin sodium] | 1.16
19 | CC1(C)S[C@@H]2[C@H](NC(=O)[C@H](N)c3ccccc3)C(=O)N2[C@H]1C(=O)O [Ampicillin Trihydrate] | 1.08
20 | OCc1c[nH]c2ccccc12 [Indole-3-carbinol] | 1.11
21 | O=C(O)CCCc1c[nH]c2ccccc12 [3-Indolebutyric acid (IBA)] | 1.07
22 | O=C(/C=C/c1ccc(CN(CCO)CCc2c[nH]c3ccccc23)cc1)NO [LAQ824 (Dacinostat)] | 0.11
23 | OC[C@H]1O[C@H](O[C@]2(CCl)O[C@H](CCl)[C@@H](O)[C@@H]2O)[C@H](O)[C@@H](O)[C@H]1Cl [Sucralose] | 1.05

Row | SMILES | relative cell viability
24 | CN1CCC(CNc2ccc3ncc(-c4cccc(OC(F)(F)F)c4)n3n2)CC1 [SGI-1776 free base] | 0.976
25 | COc1cccc2c1c(O)c(C(=O)N(C)c1ccc(C(F)(F)F)cc1)c(=O)n2C [Tasquinimod] | 1.19
26 | Cc1cccc(-c2nn3c(c2-c2ccnc4ccc(C(N)=O)cc24)CCC3)n1 | 0.91
27 | CC(=O)OCOC(=O)CN(CC(=O)OCOC(C)=O)c1ccccc1OCCOc1ccccc1N(CC(=O)OCOC(C)=O)CC(=O)OCOC(C)=O | 1.22
28 | CCc1cc(Nc2nccc(-c3c(-c4ccc(OC)c(C(=O)Nc5c(F)cccc5F)c4)nc4ccccn34)n2)c(OC)cc1N1CCC(N2CCN(S(C)(=O)=O)CC2)CC1 | 1.32
29 | CCOC(=O)C1=C(N)Oc2ccc(Br)cc2C1C(C#N)C(=O)OCC (stereo not given) | 1.02
30 | CC(C(=O)O)c1ccc(C(=O)c2cccs2)cc1 (stereo not given) [Suprofen] | 1.11
31 | COc1ccc(C[C@H](NC(=O)[C@H](C)NC(=O)CN2CCOCC2)C(=O)N[C@@H](Cc2ccccc2)C(=O)[C@@]2(C)CO2)cc1 | 0.23
32 | O=C(O)c1cc(C(F)(F)F)ccc1N1CC[C@H](OCc2ccccn2)C1 | 0.958
33 | CCN1C[C@H](C)n2c(c(O)c3c(=O)n(Cc4ccc(F)c(Cl)c4)nc(C(=O)NC)c32)C1=O | 1.14
34 | Cc1cccc(C)c1NC(=O)C1CCCCN1C (stereo not given) [Mepivacaine HCl] | 1.03
35 | COc1ccc(S(=O)(=O)N(CCO)c2ccccc2CN(C)C/C=C/c2ccc(Cl)cc2)cc1 [KN-93 Phosphate] | 1.14
36 | CC(C)C(=O)Oc1ccc(CO)cc1[C@H](CCN(C(C)C)C(C)C)c1ccccc1 [Fesoterodine Fumarate] | 1.1
37 | C[C@@H](CN1CC(=O)NC(=O)C1)N1CC(=O)NC(=O)C1 [Dexrazoxane HCl (ICRF-187, ADR-529)] | 1.1
38 | CN1CCN(CCOc2cc(OC3CCOCC3)c3c(Nc4c(Cl)ccc5c4OCO5)ncnc3c2)CC1 [Saracatinib (AZD0530)] | 1.09
39 | Cn1cc(/C=C2\C(=O)Nc3cccnc32)c2ccccc21 | 1
40 | CC(=O)S[C@@H]1CC2=CC(=O)CC[C@]2(C)[C@H]2CC[C@@]3(C)[C@@H](CC[C@@]34CCC(=O)O4)[C@H]12 [Spironolactone] | 1.1
41 | Cn1c(=O)c(F)c(Nc2ccc(I)cc2F)c2c(=O)n(C[C@@H](O)CO)cnc21 | 0.14
42 | COc1cc(F)c(F)c(Nc2ccc(I)cc2F)c1NS(=O)(=O)C1(C[C@H](O)CO)CC1 [Refametinib (RDEA119, Bay 86-9766)] | 0.196
43 | Cn1c(=O)c2c(ncn2CC(O)CO)n(C)c1=O (stereo not given) [Dyphylline] | 1.22
44 | CC1=C(C(=O)OC2CCCCC2)C(c2ccc([N+](=O)[O-])cc2)C2=C(CC(C)(C)CC2=O)N1 (stereo not given) | 1.31
45 | Cc1c(OCC(F)(F)F)ccnc1C[S+]([O-])c1nc2ccccc2[nH]1 (stereo not given) [Lansoprazole] | 1.2
